Reference: PubChem BioAssay AID623868 (Vanderbilt High Throughput Screening Facility, 2012)
Screen size: about 2,100 compounds; about 760 (36%) were called active.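 Rule for the calls: active = thallium-flux fluorescence traces judged by eye to show enhanced or reduced glutamate response, manual score 1 or -1, so both directions (some results past the limit were not filed as active); inactive = the rest, including fluorescent or raised-baseline compounds.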 Only a sample is shown.

test: non-GIRK thallium flux modulation in mGlu8 cells, confirmation, counter-screen for GIRK activator project, cell-based, HEK-293 rmGlu8, no GIRK (AID 623868); settings: thallium flux fluorescence, at 10 µM, actives lie on both sides, codes: 1 enhancer, -1 blocker, 0 none, thallium stimulus containing EC20 glutamate;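 note: extra codes mark interference with 3 for fluorescent and 4 for baseline rise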

Structure (SMILES)	manual score
Cc1ccc(-n2[nH]c(C)c(C=Nc3cc(C)ccn3)c2=O)cc1	1 (active)
Cc1ccccc1C(=O)NC(=S)Nc1sc2c(c1C#N)CCCC2	0 (inactive)
CCCCN(C)CC(O)Cn1cc(/C=C/C(=O)c2cccs2)c2ccccc21 (centres undefined)	3 (inactive)
O=C(Nc1ccccc1)Nc1nccs1	-0.5 (inactive)
Cc1nnc(NC(=O)CCSc2ccccc2)s1	0 (inactive)
O=C(CC(=O)c1cc(Cl)ccc1O)c1ccccc1	1 (active)
COC(=O)[C@H]1CCCN1C(=O)Nc1cccc(Oc2c(F)c(F)c(F)c(F)c2F)c1	0 (inactive)
CC(=O)c1c(C)[nH]c(C(=O)COc2cc(C)cc(C)c2)c1C	0 (inactive)
COc1cc(NC(=O)c2ccc(C)cc2)c(OC)cc1NC(=O)CN1CCCCC1	0 (inactive)
CCOC(=O)c1ccccc1NC(=O)CSc1nnc(Cc2cccn2C)n1-c1ccc(F)cc1	0 (inactive)
CSc1nc(N2CCOCC2)c2c(c1C#N)CC(C)(C)OC2	0 (inactive)
COc1ccc(OC)c(NC(=O)C2CC(=O)N(c3ccc(Br)cc3)C2)c1 (centres undefined)	0 (inactive)
CC(=O)c1cccc(NC(=O)C2CCCN2S(=O)(=O)c2cccc3cccnc23)c1 (centres undefined)	0 (inactive)
CCn1c(O)c(N=NC2=NC(=O)CS2)c2cc(C)ccc21	1 (active)
Cc1ccc(C(=O)NNC(=S)NC(=O)COc2ccccc2)cc1	1 (active)
COC(=O)c1ccc(NC(=S)NC(=O)c2c(Cl)cnn2C)cc1	1 (active)
CC(=O)Oc1ccc2c(c1)Oc1cc(OC(C)=O)ccc1C21OC(=O)c2ccccc21	3 (inactive)
Cc1[nH]n(-c2ccccc2)c(=O)c1N=Nc1nccs1	1 (active)
COc1ccc2nc(/N=C/c3c(C)[nH]n(-c4ccc(C)cc4)c3=O)sc2c1	1 (active)
Cc1ccc(-c2cc(-c3cccs3)[nH]n2)c(O)c1	0 (inactive)
CC1CCCCN1CCCn1c(=S)[nH]c2ccccc2c1=O (centres undefined)	0 (inactive)
Cc1cccc(-n2ncc3c(NCCc4ccc(S(N)(=O)=O)cc4)ncnc32)c1	0 (inactive)
CCn1c(N)c(C(=O)NCc2ccco2)sc1=S	0 (inactive)
CCC1(C)OCC(Cn2c3ccccc3c3ccccc32)O1 (centres undefined)	0 (inactive)
COc1ccc(C(=O)NNC(=S)NC(=O)c2ccco2)cc1	1 (active)
CC(/C=N/n1c(COc2ccccc2)n[nH]c1=S)=C\c1ccccc1	0 (inactive)
CCC1(C)Cc2c(sc3[nH]c(=S)n(Cc4ccccc4)c(=O)c23)CO1 (centres undefined)	1 (active)

Structure (SMILES)	manual score
COc1cccc(NC(=O)NCCCSC2CCCCC2)c1	0 (inactive)
CCc1cc(-c2n[nH]c(C)c2-c2nc3ccccc3n2C)c(O)c(CN2CCN(C)CC2)c1O	0 (inactive)
CCn1c(-c2ccc(-c3ccccc3)cc2)c[nH]c1=S	0 (inactive)
S=C(NCc1ccco1)N/N=C/c1ccc(Cl)cc1	1 (active)
Cc1cccc(OCCn2c(=S)[nH]c3ccccc32)c1	0 (inactive)
CCOC(=O)Cn1c(=O)oc2cc(S(=O)(=O)NCCCc3ccccc3)ccc21	0 (inactive)
Oc1[nH]c2c(Cl)cc(Cl)cc2c1N=NC(=S)NCC1CCCO1 (centres undefined)	1 (active)
Cc1ccc2oc(-c3cccc(NC(=S)NC(=O)c4cccs4)c3)nc2c1	1 (active)
Cc1ccc(C(=O)NNc2nc3ccccc3nc2C(F)(F)F)cc1	1 (active)
CCCCCNC(=O)c1ccc2c(=O)[nH]c3c(C(=O)NCC4CCCO4)sc(=S)n3c2c1 (centres undefined)	-1 (active)
O=C(c1cc2nc(-c3ccccc3)cc(-c3ccccc3)n2n1)N1CCN(C(=O)c2ccco2)CC1	-0.5 (inactive)
Cc1ccc(-n2nc(-c3cccs3)cc2C(=O)NCC2CCCO2)c(C)c1 (centres undefined)	-0.5 (inactive)
COCCNC(=O)CN1C(=O)CSc2ncccc21	0 (inactive)
CCOC(=O)c1ccc(NC(=S)NC(=O)COc2ccccc2)cc1	0 (inactive)
Cc1ccccc1CNC(=O)Nc1cccs1	0 (inactive)
O=C(Nc1nnc(-c2ccc3c(c2)CCCC3)o1)c1ccccc1Cl	1 (active)
O=C(COc1ccc(Br)cc1Cl)NC(=S)N1CCc2ccccc21	0 (inactive)
CCN1CCN(c2ccc(NC(=O)CCc3c(C)nc4c(-c5ccccc5)c(C)nn4c3C)cc2)CC1	0 (inactive)
O=C1c2cccc3c(O)ccc(c23)C(=O)N1Cc1ccccc1	3 (inactive)
COC(=O)COn1c(SC(C)C)nc2ccccc2c1=O	0 (inactive)
COc1cc2cnncc2cc1OC	0 (inactive)
CCOC(=O)CC1=C(C(=O)OCC)C(c2cccs2)C(C#N)=C(N)O1 (centres undefined)	-0.5 (inactive)
Cc1ccc(NC(=O)CN2c3cccc4cccc(c34)S2(=O)=O)cc1S(=O)(=O)N1CCOCC1	0 (inactive)
CCc1cc2c(=O)n(CC)c(SC(C)C(=O)Nc3c(C)n(C)n(-c4ccccc4)c3=O)nc2s1 (centres undefined)	-1 (active)
CCOC(=O)c1nn(-c2ccc(F)cc2)c(C)c1C(C)=O	0 (inactive)
O=C(NNC(=S)Nc1ccccc1)c1cccc(Br)c1	1 (active)
O=C1c2ccccc2C(Nc2ccc3c(c2)OCCO3)N1Cc1ccccc1 (centres undefined)	0 (inactive)
